Assay [1] in a line: binders of probe aFSTL3 on microarray, primary screen, stem cell growth factor project, biochemical, small-molecule microarray, fluorescence 635/667 (AID 1064).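 Note: measures binding of the biotinylated anti-FSTL3 antibody to printed compounds.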 To be noted: higher = more signal.
A short description of assay [2]: binders from COS7 lysate, DM2A8 probe, primary screen, torsin A project, cell lysate, small-molecule microarray, fluorescence 635/667 (AID 1065). The following applies: higher = more signal, COS7 lysate expressing mutant human TOR1A.
A short description of assay [3]: binders of probe aFGF2 on microarray, primary screen, stem cell growth factor project, biochemical, small-molecule microarray, fluorescence 635/667 (AID 1067).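 Note: measures binding of biotinylated aFGF2 protein to printed compounds on slides; z-score merges feature fluorescence and signal-to-noise across triplicate slides.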 The following applies: higher = more signal.
Assay [4] can be described thus: binders of probe aFGF10 on microarray, primary screen, stem cell growth factor project, biochemical, small-molecule microarray, fluorescence 635/667 (AID 1071).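 Note: score merges 667 nm spot intensity and signal to noise from triplicate slides.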 To be noted: higher = more signal.
For assay [5], the target named is Neurogenic locus notch homolog protein 2 (Homo sapiens) (UniProt Q04721). As to the kind of experiment: Notch2 binders on small-molecule microarrays, primary screen, biochemical, small-molecule microarray, 635 nm fluorescence, stem cell growth factors (AID 1073). The following applies: Notch2 binding, higher = more signal.
The target in assay [6] is Pro-neuregulin-1, membrane-bound isoform (Homo sapiens) (UniProt Q02297). As to the kind of experiment: NRG1 binders on small-molecule microarrays, primary screen, psychiatric disease protein project, biochemical, small-molecule microarray, fluorescence 635/667 (AID 1075).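 Note: score combines 667 nm spot fluorescence with signal to noise.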 The following applies: NRG1 binding, 635 nm fluorescence, higher = more signal.
The subject of assay [7] is Neuregulin-1 EGF-like domain. Nature of the assay: binders of neuregulin-1 EGF-like domain, primary screen, biochemical, small-molecule microarray, 635 nm fluorescence (AID 1081).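 Note: binding of the protein to compounds printed on small-molecule microarray slides.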 The following applies: small-molecule microarray binding, higher = more signal.
The nature of assay [8]: FRG1 promoter luciferase signal modulators, primary screen, FRG1 inhibition for FSHD, cell-based, C2C12 myotubes, firefly/Renilla luciferase, luminescence (AID 1084). To be noted: higher = more signal, called active from +8 up or from −8 down.
Assay [9] in a line: binders of probe aFST on microarray, primary screen, stem cell growth factor project, biochemical, small-molecule microarray, fluorescence 635/667 (AID 1086).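 Note: score merges 667 nm fluorescence with signal-to-noise of each printed compound spot.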 The following applies: higher = more signal.
The nature of assay [10]: binders of probe aHhip on microarray, primary screen, stem cell growth factor project, biochemical, small-molecule microarray, fluorescence 635/667 (AID 1087).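 Note: score merges spot fluorescence at 667nm with spot signal to noise ratio.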 The following applies: higher = more signal.

Structures are written as SMILES. Activity calls are given as the source filed them.

Sequence of Pro-neuregulin-1, membrane-bound isoform (Homo sapiens) (Q02297 whole entry, looked up, the tested form may be a part, canonical isoform): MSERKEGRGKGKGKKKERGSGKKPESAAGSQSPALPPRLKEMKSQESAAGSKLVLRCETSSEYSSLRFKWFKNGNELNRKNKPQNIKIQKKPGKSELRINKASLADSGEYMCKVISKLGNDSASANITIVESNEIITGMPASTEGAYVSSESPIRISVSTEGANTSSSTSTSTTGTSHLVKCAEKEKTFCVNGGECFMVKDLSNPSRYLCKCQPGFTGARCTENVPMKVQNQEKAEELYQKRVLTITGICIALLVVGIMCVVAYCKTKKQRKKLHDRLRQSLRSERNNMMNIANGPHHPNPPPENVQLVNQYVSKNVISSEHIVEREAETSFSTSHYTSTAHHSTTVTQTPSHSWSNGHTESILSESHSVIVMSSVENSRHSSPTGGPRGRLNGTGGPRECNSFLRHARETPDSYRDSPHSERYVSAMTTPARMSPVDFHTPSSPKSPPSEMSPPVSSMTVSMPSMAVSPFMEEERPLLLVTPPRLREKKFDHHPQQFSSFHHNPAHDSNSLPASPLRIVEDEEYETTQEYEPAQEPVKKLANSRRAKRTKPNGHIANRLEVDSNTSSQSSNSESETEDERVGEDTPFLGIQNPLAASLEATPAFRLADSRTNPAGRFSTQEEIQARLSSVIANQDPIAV
Sequence of Neurogenic locus notch homolog protein 2 (Homo sapiens) (Q04721 whole entry, looked up, canonical isoform): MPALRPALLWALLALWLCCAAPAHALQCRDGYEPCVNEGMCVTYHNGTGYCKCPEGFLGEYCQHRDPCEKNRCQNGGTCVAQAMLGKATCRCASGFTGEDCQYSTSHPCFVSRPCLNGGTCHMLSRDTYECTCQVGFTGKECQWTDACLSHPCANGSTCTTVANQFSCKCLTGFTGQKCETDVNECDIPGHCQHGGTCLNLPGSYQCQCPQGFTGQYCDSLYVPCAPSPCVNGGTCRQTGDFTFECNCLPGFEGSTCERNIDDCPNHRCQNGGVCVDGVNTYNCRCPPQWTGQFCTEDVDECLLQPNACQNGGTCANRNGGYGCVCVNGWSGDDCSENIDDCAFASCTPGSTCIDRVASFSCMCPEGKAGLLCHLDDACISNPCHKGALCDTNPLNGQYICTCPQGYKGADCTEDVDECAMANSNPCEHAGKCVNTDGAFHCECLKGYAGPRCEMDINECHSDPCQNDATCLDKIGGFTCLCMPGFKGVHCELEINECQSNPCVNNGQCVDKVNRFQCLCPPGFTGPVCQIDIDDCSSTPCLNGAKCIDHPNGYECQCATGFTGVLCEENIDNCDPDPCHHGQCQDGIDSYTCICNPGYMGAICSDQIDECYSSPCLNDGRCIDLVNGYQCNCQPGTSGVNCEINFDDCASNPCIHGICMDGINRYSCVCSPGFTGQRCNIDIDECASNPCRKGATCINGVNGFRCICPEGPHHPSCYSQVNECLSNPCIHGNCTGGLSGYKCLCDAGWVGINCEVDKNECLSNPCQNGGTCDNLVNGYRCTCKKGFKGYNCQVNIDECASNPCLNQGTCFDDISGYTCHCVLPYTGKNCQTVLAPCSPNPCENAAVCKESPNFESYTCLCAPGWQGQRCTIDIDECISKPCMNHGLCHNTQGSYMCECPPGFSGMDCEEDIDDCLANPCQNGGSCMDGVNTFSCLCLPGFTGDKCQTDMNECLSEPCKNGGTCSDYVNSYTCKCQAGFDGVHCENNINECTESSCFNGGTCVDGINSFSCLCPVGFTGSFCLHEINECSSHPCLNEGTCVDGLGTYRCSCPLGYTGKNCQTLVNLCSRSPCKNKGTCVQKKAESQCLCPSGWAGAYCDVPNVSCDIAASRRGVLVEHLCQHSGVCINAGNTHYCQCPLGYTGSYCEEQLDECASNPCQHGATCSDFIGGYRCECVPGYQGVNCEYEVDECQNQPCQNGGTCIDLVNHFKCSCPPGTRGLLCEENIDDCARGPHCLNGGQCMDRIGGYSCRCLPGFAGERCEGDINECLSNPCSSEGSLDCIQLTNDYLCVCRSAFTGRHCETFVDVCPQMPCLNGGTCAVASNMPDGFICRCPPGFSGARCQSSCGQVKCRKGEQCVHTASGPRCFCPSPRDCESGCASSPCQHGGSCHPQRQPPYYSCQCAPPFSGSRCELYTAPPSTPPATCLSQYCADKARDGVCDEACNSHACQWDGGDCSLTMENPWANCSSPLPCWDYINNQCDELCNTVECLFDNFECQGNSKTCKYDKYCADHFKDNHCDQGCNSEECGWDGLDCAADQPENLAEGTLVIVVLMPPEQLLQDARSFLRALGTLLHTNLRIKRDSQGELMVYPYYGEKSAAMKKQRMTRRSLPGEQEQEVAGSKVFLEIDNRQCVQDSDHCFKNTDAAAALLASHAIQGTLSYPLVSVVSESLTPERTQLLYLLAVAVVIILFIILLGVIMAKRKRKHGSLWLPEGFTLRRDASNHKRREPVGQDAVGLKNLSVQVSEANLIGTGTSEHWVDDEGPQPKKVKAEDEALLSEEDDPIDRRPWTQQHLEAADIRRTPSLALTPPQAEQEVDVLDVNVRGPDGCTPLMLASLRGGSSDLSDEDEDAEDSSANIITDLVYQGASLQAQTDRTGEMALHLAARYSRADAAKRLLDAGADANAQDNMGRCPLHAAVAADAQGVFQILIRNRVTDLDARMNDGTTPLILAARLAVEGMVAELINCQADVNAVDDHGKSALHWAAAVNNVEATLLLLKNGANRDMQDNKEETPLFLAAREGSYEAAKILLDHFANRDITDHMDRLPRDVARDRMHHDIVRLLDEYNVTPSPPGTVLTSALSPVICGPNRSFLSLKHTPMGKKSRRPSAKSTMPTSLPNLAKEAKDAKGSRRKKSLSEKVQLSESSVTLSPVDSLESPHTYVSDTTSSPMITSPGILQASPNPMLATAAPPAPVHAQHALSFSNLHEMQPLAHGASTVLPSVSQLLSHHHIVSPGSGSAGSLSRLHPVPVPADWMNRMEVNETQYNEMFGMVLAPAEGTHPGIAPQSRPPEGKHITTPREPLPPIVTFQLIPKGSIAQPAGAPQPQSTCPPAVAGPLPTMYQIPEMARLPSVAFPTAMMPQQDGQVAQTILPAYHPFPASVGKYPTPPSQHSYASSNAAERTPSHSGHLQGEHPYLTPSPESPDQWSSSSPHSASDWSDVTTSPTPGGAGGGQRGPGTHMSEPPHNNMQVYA

On to `COCCOC(=O)N1C(=O)[C@@]2(c3cc(C#Cc4ccc(OC)cc4)ccc31)[C@H](C(=O)N1CCCCCCC1)[C@H]1C(=O)O[C@H](c3ccccc3)[C@H](c3ccccc3)N1[C@@H]2c1ccc(O)cc1`, for which the composite z-score was 2.75 in assay [1]; 0.294 in [2]; 0.125 in assay [3]; 0.479 in [4]; 0.565 in assay [5]; 0.114 in assay [6]. The results for the composite z-score in assay [7], in assay [9] and in assay [10] were 1.13, 2.06 and 0.615, respectively. Besides, the z-score in assay [8] was 1.09 (inactive).
As for `C=C(/C=C/CNS(=O)(=O)c1ccc(C)cc1)[C@H](O)[C@H]1CCCN1S(=O)(=O)c1ccccc1[N+](=O)[O-]`, the composite z-score was -0.402 in [1]; 0.578 in assay [2]; -0.0817 in assay [3]; 0.395 in [4]; 0.324 in [5]; 0.211 in assay [6]. The values for the composite z-score in assay [7], in [9] and in [10] were 0.0706, 0.279 and 0.0373, respectively. Further, the z-score in assay [8] was -4.12 (inactive).
Take `CON(C)C(=O)C=C1C[C@@H](c2cccc(Cl)c2)O[C@@H](c2cccc(Cl)c2)O1`: the composite z-score was -0.0715 in [1]; 1.03 in assay [2]; 0.0168 in [3]; -0.0102 in [4]; -0.0986 in assay [5]; 1 in assay [6]. Moreover, the composite z-score in assay [7] is 0.524; in assay [9], -0.0994; in [10], -0.0645. Also, in assay [8], the z-score is -1.83 (inactive).
Consider `C=CC[C@H](OC(=O)Nc1ccc(OC)cc1)c1ccc(O)c2ccccc12`, for which the composite z-score is -0.471 in [1]; 0.38 in assay [2]; -0.0894 in assay [3]; 0.517 in [4]; 1.28 in assay [5]; 0.473 in assay [6]. The figures for the composite z-score in assay [7], in [9] and in assay [10] were 0.933, 0.0069 and 0.176, respectively. The z-score in [8] was 6.36 (inactive).
As for `COCC(=C=CC[C@H](O)c1ccc(OCCO)cc1)C[C@H](O)COCc1ccccc1`, the composite z-score in [1] is -0.41; in assay [2], 0.0477; in assay [3] it was -0.0762; in assay [4], 0.477; in assay [5], 0.189; in assay [6], 0.586. The composite z-score in assay [7] is 1.03; in assay [9] it was 0.163; in assay [10] it was 0.0505. Besides, the z-score in [8] is 0.723 (inactive).
`CC=CC(O)C1C=CC2C(=O)N(c3ccccc3)C(=O)C2N1Nc1ccccc1` (stereo not given): the composite z-score is 0.393 in assay [1]; 0.274 in assay [2]; -0.0114 in [3]; 1.02 in [4]; 1.68 in assay [5]; 1.91 in [6]. The composite z-score in [7] was 1.29; in assay [9] it was 1.14; in [10] it was -0.0852. The z-score in assay [8] is 0.568 (inactive).
With `CC(C)N1C(=O)[C@@]2(c3ccc([N+](=O)[O-])cc3)CC(=O)N(C3CCCCC3)[C@@H]2c2ccc(CO)cc21`, the composite z-score is -0.437 in assay [1]; 0.0633 in assay [2]; -0.151 in assay [3]; -0.0689 in [4]; -0.465 in [5]; -0.299 in assay [6]. Also, the composite z-score in [7] is 0.209; in assay [9], -0.293; in assay [10], -0.118. Moreover, the z-score in assay [8] was 1.25 (inactive).
Consider `NCCCCCNC(=O)[C@@H]1C[C@@H]2C(=O)N[C@@H](CCCCN)C(=O)N2[C@@H]1c1cccc(OCCO)c1`, for which the composite z-score in assay [1] was 0.0523; in assay [2], 0.329; in assay [3], -0.0037; in [4], -0.202; in assay [5] it was -0.254; in [6] it was 2.11. Further, the composite z-score is 0.969 in assay [7], -0.413 in assay [9] and 0.0497 in assay [10]. The z-score in [8] is -0.697 (inactive).
Take `COC(=O)Cn1c(C(=O)N2CCCC2)cc2c1C[C@H]1CN(C(=O)c3ccccc3)[C@@](Cc3ccc(F)cc3)(C(=O)OC)[C@@H]21`: the composite z-score was -0.366 in assay [1]; 0.281 in assay [2]; -0.0329 in [3]; 0.0839 in assay [4]; 0.358 in assay [5]; 2 in assay [6]. The composite z-score in assay [7] turned out to be 1.07; in [9] it was 0.131; in [10], 0.0845. Also, in [8], the z-score was -0.566 (inactive).
As to `NC(=O)N1C(=O)C2C(C1=O)C1C=C(c3ccc(CO)cc3)C2C(C2CC2)N1Cc1sc2ccccc2c1Cl` (stereo not given), the composite z-score in [1] was -0.418; in [2], 2.2; in assay [3], 0.0433; in [4] it was 1.17; in assay [5], 1.19; in assay [6], 1.6. Also, the composite z-score in assay [7] stood at 1.28; in assay [9], 0.32; in assay [10] it was 0.0623. The z-score in assay [8] was -1.27 (inactive).
On to `O=C(CS)NCCCCCCNC(=O)[C@H]1C[C@H]2C(=O)N[C@@H](Cc3ccccc3)C(=O)N2[C@H]1c1cccc(OCCO)c1`, for which the composite z-score is -0.165 in [1]; 0.605 in assay [2]; 0.0465 in [3]; 1.16 in [4]; 1.56 in [5]; 1.36 in assay [6]. For the same molecule, the figures for the composite z-score in assay [7], in [9] and in assay [10] were 1.41, 0.928 and -0.145, respectively. Besides, the z-score in assay [8] was 0.328 (inactive).
In the case of `CCOC(=O)[C@H]1C/C=C/C[C@H](C(=O)OCC)C(=O)O[C@H]2[C@@H](OC)O[C@H](CO)[C@@H](OC(=O)CCc3ccccc3)[C@@H]2OC1=O`, the composite z-score in assay [1] was -0.146; in assay [2], -0.267; in assay [3] it was 0.461; in [4] it was -0.485; in [5], -1.08; in assay [6] it was 0.815. Also, the composite z-score was -0.0615 in [7], -0.555 in assay [9] and -0.169 in assay [10]. The z-score in assay [8] is -1.26 (inactive).
`C=CC[C@@H](OC(=O)Nc1ccc(OC)cc1)c1ccc(OCCO)cc1`: the composite z-score in assay [1] is 0.767; in [2], -1.54; in assay [3], -0.131; in assay [4], -0.805; in assay [5], -2.39; in [6] it was -0.682. The composite z-score in [7] is 0.0481; in [9], -1.25; in assay [10], 0.0722. The z-score in assay [8] is 5.78 (inactive).
Consider `CC1CC/C=C\[C@H]2OC34C=CCN(c5ccc6ccccc6c5)C(=O)[C@H]3N(C(CO)C(C)C)C(=O)[C@@H]4C2C(=O)O1` (stereo not given in full), for which the composite z-score in assay [1] is -0.729; in assay [2], -0.0684; in assay [3], -0.0598; in assay [4] it was -0.0104; in assay [5], -0.477; in assay [6], 1.93. Also, the composite z-score in assay [7] is 1.43; in assay [9] it was -0.25; in [10], -0.132. Also, the z-score in assay [8] is 0.718 (inactive).
Regarding `C=C(CCCC)C(=O)CC[C@@H](OC(=O)c1cccnc1)c1ccccc1OCCO`, the composite z-score in [1] was 0.0165; in assay [2], 0.77; in [3], -0.0878; in assay [4], 0.0032; in [5] it was -0.872; in assay [6], -0.413. Moreover, the composite z-score in assay [7] is -0.0199; in assay [9] it was -0.604; in assay [10], -0.0994. For the same molecule, the z-score in [8] was -0.449 (inactive).
As for `CC(C)CN1C(=O)[C@@]2(c3ccc([N+](=O)[O-])cc3)CC(=O)N(CC34CC5CC(CC(C5)C3)C4)[C@@H]2c2ccc(CO)cc21`, the composite z-score is 0.311 in [1]; -1.76 in assay [2]; -0.186 in [3]; -0.34 in assay [4]; -0.602 in assay [5]; 0.251 in [6]. For the same molecule, the figures for the composite z-score in assay [7], in [9] and in assay [10] were -0.594, 0.0959 and -0.0994, respectively. Moreover, in assay [8], the z-score was 0.0918 (inactive).

The values above are taken from PubChem BioAssay.
